Inconclusive results are not listed. A call without a number means that no potency is given here. Calls of active or inactive are those of the source. The call rests on the fitted dose curve; in most records, active means well fitted inhibition curve with a large enough effect; inconclusive means small, poorly fitted or top-dose-only effect; inactive means flat fitted curve, though single readings scatter.
test system: HACAT; experiment: qHTS assay to identify novel small-molecules to repurpose for Merkel cell carcinoma treatment (AID 1296009); conditions: MCC and control cell lines, CellTiter-Glo viability, 72 h; at 44.8 µM (top of the series) unless noted; further: nearly all actives have a fitted effect of over 60% in size
In short: (§1)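 Viability readout: ATP luminescence (CellTiter-Glo) after 72 hr drug exposure at 37 degree celsius. Dose-response format was 8 points for NPC and 11 points for MIPE; data normalized to in-plate controls.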
Potency means the concentration at half of the fitted maximal effect.

SMILES | outcome
CS(=O)(=O)c1ccc(C2=C(c3ccccc3)C(=O)OC2)cc1 | inactive
CN[C@@H](C)[C@H]1[C@H](O)C[C@@]2(C)[C@@H]3CC[C@H]4C(C)(C)[C@@H](NC)CC[C@@]45C[C@@]35CC[C@]12C | inactive [at 9.27 µM]
CCC(C)SSc1ncc[nH]1 (stereo not given) | inactive
COc1ccc(Cn2ccc3ccc(C(=O)NO)cc32)cc1 | inactive
COc1nccc(-c2c(-c3ccc(F)cc3)ncn2C2CCC(O)CC2)n1 (stereo not given) | inactive
Cc1nc2c([nH]1)CCN(C(=O)c1ccc(NC(=O)c3ccccc3-c3ccccc3)cc1)c1ccccc1-2 | inactive

test system: HEK293T; experiment: as above; conditions: MCC and control cell lines, CellTiter-Glo viability, 72 h; at 44.8 µM (top of the series) unless noted
In short: as §1

SMILES | outcome
CS(=O)(=O)c1ccc(C2=C(c3ccccc3)C(=O)OC2)cc1 | inactive
COc1nccc(-c2c(-c3ccc(F)cc3)ncn2C2CCC(O)CC2)n1 (stereo not given) | inactive
Cn1cc(-c2ccc3nnc(Sc4ccc5ncccc5c4)n3n2)cn1 | inactive

test system: MCC-13; experiment: as above; conditions: MCC and control cell lines, CellTiter-Glo viability, 72 h; series mostly up to 46 µM
In short: as §1

SMILES | Potency
COc1ccc(-c2cc3nccn3c(Nc3ncccc3C(N)=O)n2)cc1OC | inactive
CN1CC(=O)NC1=NC(=O)Nc1cccc(Cl)c1 | inactive
O=C1NC(=O)C(=Cc2ccc(-c3ccc(F)cc3O)o2)S1 | inactive
CS(=O)(=O)c1ccc(C2=C(c3ccccc3)C(=O)OC2)cc1 | inactive
Cc1ccc(C(=O)N(CCCN)[C@@H](c2oc3cc(Cl)ccc3c(=O)c2Cc2ccccc2)C(C)C)cc1 | 8.3 nM (active)
Cc1cc(OCCCS(C)(=O)=O)cc(C)c1-c1cccc(COc2ccc3c(c2)OC[C@H]3CC(=O)O)c1 | inactive
CN[C@@H](C)[C@H]1[C@H](O)C[C@@]2(C)[C@@H]3CC[C@H]4C(C)(C)[C@@H](NC)CC[C@@]45C[C@@]35CC[C@]12C | inactive
Cc1ccc(C(=O)N(CCCN)[C@@H](c2nc3cc(Cl)ccc3c(=O)n2Cc2ccccc2)C(C)C)cc1 | 29.6 nM (active)
CCCCCCCCCCCCCC(=O)N[C@H](CO)[C@H](O)c1ccc([N+](=O)[O-])cc1 | inactive
Cc1ccc(NC(=O)c2ccc(CN3CCN(C)CC3)cc2)cc1Nc1nc(-c2cccnc2)cs1 | inactive
CN(C(Cc1ccc(OS(=O)(=O)c2cccc3cnccc23)cc1)C(=O)N1CCN(c2ccccc2)CC1)S(=O)(=O)c1cccc2cnccc12 (stereo not given) | inactive
COc1ccc(Cn2ccc3ccc(C(=O)NO)cc32)cc1 | inactive
Cc1cccc(Nc2nc(N[C@@H]3CCCC[C@H]3N)ncc2C(N)=O)c1 | inactive
Cc1cc(-c2ncc(CC(=O)Nc3ccc(-c4cnccn4)cn3)cc2C)ccn1 | inactive
CC[C@H](CC#N)OC(=O)N[C@@H](C)c1cccc(NC(=O)Nc2ccc(-c3cnco3)c(OC)c2)c1 | 4180 nM (active)
COc1nccc(-c2c(-c3ccc(F)cc3)ncn2C2CCC(O)CC2)n1 (stereo not given) | inactive
CC(O)=C(C#N)C(=O)Nc1ccc(C(F)(F)F)cc1 | inactive
CCNC(=O)c1noc(-c2cc(C(C)C)c(O)cc2O)c1-c1ccc(CN2CCOCC2)cc1 | 209 nM (active)
O=C(c1ccc(C=Cc2n[nH]c3ccccc23)cc1)N1CCNCC1 | inactive
Cn1cc(-c2ccc3nnc(Sc4ccc5ncccc5c4)n3n2)cn1 | inactive
CN(C)CCN(C)C(=O)c1ccc(NC(=O)Nc2ccc(-c3nc(N4CCOCC4)c4ccn(CC(F)(F)F)c4n3)cc2)cc1 | inactive
Fc1ccc(CNc2ncnc3ccc(F)cc23)cc1 | inactive
Cc1nc2c([nH]1)CCN(C(=O)c1ccc(NC(=O)c3ccccc3-c3ccccc3)cc1)c1ccccc1-2 | inactive
Cn1cnc(-c2cc3nccc(Oc4ccc(NC(=S)NC(=O)Cc5ccccc5)cc4F)c3s2)c1 | inactive
Cc1cnc(CNC(=O)c2c(=O)c3ccc(N4CCCN(C)CC4)nc3n3c2sc2ccccc23)cn1 | inactive
C[C@H]1O[C@@H](n2cc(F)c(=O)[nH]c2=O)[C@H](O)[C@H]1O | inactive
